Activity calls are given as the source filed them.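 The calls were made as follows, unless noted: active = differentiation response of at least 50%, scaled between solvent and reference control, from cells with both markers; inactive = the rest.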
Assays:
[1] = reduced mouse 2C T cell binding to pMHC/ICAM-1 vesicles – MLPCN validation set, flow cytometry, LFA-1/ICAM-1 modulator project, pilot screen (AID 2523;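 active = response below a set limit, under 55% cells CD8-positive and vesicle-bound, and CD8 cells' 90th-percentile brightness under 279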;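 as to vesicle binding response: mean PE anti-B7-1 fluorescence of CD8+ cells relative to row control; 100% = QL9-loaded vesicles with DMSO vehicle in the same plate row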); conditions: 2C mouse CD8+ T cells, at 7 µM, stronger effect = lower value; double positive events: measured here: CD8+/vesicle+ event percentage
[2] = biological target: Integrin beta-1 (Homo sapiens) + Integrin alpha-4 (Homo sapiens) (UniProt P13612+P05556); experiment: alpha4beta1 integrin LIBS antibody binding reduction – U937 cells, HUTS-21 mAb, flow cytometry, validation set, VLA-4 allosteric modulator project, pilot screen (AID 2674;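 active = inhibition above 50%, about 3 SD of the validation set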;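 also: antibody binding induced by the VLA-4 ligand LDV present at three times its Kd; 0% = LDV ligand with antibody and no compound and 100% = antibody without LDV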); conditions: HUTS-21 LIBS mAb binding, at 6.7 µM, stronger effect = higher value, binding induced by LDV ligand
[3] = calorie-restriction mimetic ROS inhibitors, yeast – validation compound set, pilot screen (AID 2706;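 active = superoxide response below 65% of plate, a cut near 3 SD across the whole screen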;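 also: yeast exposed to compound for one week at 30 degrees C before staining; 100% = mean of all compound wells on the same plate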); conditions: S. cerevisiae aging, superoxide DHE fluorescence; at 10 µM, stronger effect = lower value
[4] = biological target: Beta-adrenergic receptor kinase 1 (Homo sapiens) (UniProt P25098); experiment: GRK2 binders displacing RNA aptamer, biochemical, validation, human GRK2, bead flow cytometry (AID 488806;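 active = aptamer binding inhibition above 30%, about 3 SD of noise from non-fluorescent compounds; inactive = inhibition at or below 30%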); conditions: bead-bound GRK2, FAM-aptamer displacement, at 10 µM, stronger effect = higher value
[5] = biological target: Beta-2 adrenergic receptor (Homo sapiens) (UniProt P07550); experiment: agonist-induced loss of surface beta2AR – cell-based, FAP fluorogen, flow cytometry, validation set, pilot screen (AID 504459;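 active = percent response above 42, roughly 3 SD of non-fluorescent test compounds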;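 also: agonist-driven loss of surface beta2AR via internalization measured by FAP dye flow cytometry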); conditions: Am2.2-beta2AR cells, at 10 µM, stronger effect = higher value
[6] = biological target: AP-2 complex subunit beta (Homo sapiens) (UniProt P63010); experiment: beta-arrestin/AP2 interaction blockers – biochemical, validation set, GST-AP2 beads, flow cytometry, pilot screen (AID 504541;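 active = inhibition above 54%, about 3 SD of non-fluorescent compounds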;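 also: AP2 carries R879A mutation and is captured from E. coli lysate; bead-bound FITC arrestin peptide fluorescence measuring arrestin peptide binding to AP2; 0% = DMSO wells and 100% = excess unlabeled arrestin peptide control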); conditions: FITC arrestin peptide, at 10 µM, stronger effect = higher value, AP2 beta2 appendage fragment, R879A mutant
[7] = cytosolic pH regulators acting via V-ATPase – S. cerevisiae, pHLuorin, HTS validation (AID 504600; in the data active = response above about 15%;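 also: plate controls were DMSO for no effect and reference compound for full effect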); conditions: V-ATPase proton transport, at 10 µM, stronger effect = higher value
[8] = test system: anti-desmoglein-3 scFv antibody binding to human DSG3; experiment: blockers of pathogenic pemphigus antibody–desmoglein-3 binding – biochemical, validation compound set, bead-based, flow cytometry, pilot screen (AID 588368;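 active = binding below the plate cutoff, the plate median minus 3 SD, with a reading above zero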;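 also: signal is the median channel fluorescence of bead-bound GFP antibody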); conditions: Protein G beads, DSG3-Fc, scFv-GFP binding, at 10 µM, stronger effect = lower value
[9] = Nile Red efflux blockade in pump-expressing yeast – validation compound set, multiplex, phenotypic, pilot screen (AID 588506;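 active = efflux inhibition above 0.42, the validation set average plus 4 SD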;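 also: Nile Red retained in cells so higher fluorescence means more efflux inhibition; 0 = negative control wells and 1 = enniatin B 25 µM full block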); conditions: S. cerevisiae pump-expressing triplex, Nile Red efflux flow cytometry; at 10 µM; stronger effect = higher value; the pumps come from Candida albicans
[10] = biological target: ATP-binding cassette sub-family B member 6 (Homo sapiens) (UniProt Q9NP58); experiment: blockers of ABCB6-driven porphyrin uptake – K562-ABCB6 cells, flow cytometry, validation set, pilot screen (AID 588550;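 active = inhibition above the screen-wide mean plus 3 SD, about 51%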;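 also: 0% = DMSO wells and 100% = benzethonium chloride 70 µM positive control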); conditions: K562-ABCB6 porphyrin accumulation, 1 h, at 10 µM, stronger effect = higher value
[11] = AML differentiation inducers, ER-HoxA9 marrow cells – cell-based, GFP/MAC1 double positive, flow cytometry, validation set, primary screen (AID 588685); conditions: stronger effect = higher value, normalized: vehicle 0, fulvestrant 100;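 also: compound exposure lasts four days before antibody staining and flow analysis; 0% = DMSO wells and 100% = 5 µM fulvestrant positive control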

AP-2 complex subunit beta (Homo sapiens), sequence (P63010 whole entry, looked up, the tested form may be a part, one chain of several): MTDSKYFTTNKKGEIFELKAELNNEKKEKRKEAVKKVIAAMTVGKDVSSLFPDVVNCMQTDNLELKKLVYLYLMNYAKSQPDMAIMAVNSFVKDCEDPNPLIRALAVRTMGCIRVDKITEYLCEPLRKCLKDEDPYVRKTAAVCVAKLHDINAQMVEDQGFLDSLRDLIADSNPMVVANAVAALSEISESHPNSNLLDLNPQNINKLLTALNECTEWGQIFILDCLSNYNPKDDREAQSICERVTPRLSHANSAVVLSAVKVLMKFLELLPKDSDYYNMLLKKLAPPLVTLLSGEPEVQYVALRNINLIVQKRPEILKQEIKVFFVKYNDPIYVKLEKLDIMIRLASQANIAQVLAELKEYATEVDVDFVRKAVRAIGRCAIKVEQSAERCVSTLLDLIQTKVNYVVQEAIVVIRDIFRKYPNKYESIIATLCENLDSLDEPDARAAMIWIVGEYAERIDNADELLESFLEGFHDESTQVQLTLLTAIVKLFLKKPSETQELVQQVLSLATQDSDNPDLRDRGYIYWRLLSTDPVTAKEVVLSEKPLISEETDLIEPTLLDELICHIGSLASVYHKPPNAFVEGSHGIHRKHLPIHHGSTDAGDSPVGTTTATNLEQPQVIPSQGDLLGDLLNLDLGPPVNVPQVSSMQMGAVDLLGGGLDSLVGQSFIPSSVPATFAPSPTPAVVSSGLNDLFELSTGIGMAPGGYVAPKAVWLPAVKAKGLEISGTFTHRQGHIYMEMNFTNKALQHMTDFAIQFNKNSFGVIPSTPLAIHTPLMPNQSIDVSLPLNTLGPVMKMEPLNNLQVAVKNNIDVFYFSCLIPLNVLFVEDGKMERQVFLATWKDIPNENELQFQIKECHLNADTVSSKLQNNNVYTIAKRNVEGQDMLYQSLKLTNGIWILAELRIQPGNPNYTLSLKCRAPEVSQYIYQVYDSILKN
Beta-adrenergic receptor kinase 1 (Homo sapiens), sequence (P25098 whole entry, looked up): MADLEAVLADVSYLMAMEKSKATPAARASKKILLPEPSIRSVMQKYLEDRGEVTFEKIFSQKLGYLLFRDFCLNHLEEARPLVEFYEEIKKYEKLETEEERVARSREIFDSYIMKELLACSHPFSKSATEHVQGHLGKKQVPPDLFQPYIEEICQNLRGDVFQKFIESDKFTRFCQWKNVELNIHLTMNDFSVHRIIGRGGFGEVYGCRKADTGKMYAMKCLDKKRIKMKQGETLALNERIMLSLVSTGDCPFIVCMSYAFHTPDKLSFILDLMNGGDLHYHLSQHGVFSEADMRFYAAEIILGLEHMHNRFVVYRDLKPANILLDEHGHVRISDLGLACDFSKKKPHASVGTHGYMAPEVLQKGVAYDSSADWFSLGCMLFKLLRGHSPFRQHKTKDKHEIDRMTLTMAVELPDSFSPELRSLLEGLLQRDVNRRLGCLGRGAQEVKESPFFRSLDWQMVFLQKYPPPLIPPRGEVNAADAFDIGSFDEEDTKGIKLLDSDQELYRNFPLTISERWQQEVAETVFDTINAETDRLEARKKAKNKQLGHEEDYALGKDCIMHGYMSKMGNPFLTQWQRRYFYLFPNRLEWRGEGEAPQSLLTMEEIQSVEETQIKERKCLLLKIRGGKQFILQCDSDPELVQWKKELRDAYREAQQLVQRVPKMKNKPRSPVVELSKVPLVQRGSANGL
Beta-2 adrenergic receptor (Homo sapiens), sequence (P07550 whole entry, looked up): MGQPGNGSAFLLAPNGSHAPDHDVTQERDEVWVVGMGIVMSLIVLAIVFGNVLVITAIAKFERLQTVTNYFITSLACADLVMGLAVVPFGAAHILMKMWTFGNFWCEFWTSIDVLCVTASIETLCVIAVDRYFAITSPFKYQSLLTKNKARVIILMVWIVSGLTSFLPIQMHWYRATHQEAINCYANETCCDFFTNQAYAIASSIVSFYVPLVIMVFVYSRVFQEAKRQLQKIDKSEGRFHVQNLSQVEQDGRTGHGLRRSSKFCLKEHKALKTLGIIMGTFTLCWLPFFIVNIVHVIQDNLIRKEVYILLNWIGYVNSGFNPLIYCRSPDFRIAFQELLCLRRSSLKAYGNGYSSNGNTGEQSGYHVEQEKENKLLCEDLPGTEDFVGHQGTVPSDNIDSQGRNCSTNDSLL
Integrin beta-1 (Homo sapiens) + Integrin alpha-4 (Homo sapiens), sequence (P05556 whole entry, looked up): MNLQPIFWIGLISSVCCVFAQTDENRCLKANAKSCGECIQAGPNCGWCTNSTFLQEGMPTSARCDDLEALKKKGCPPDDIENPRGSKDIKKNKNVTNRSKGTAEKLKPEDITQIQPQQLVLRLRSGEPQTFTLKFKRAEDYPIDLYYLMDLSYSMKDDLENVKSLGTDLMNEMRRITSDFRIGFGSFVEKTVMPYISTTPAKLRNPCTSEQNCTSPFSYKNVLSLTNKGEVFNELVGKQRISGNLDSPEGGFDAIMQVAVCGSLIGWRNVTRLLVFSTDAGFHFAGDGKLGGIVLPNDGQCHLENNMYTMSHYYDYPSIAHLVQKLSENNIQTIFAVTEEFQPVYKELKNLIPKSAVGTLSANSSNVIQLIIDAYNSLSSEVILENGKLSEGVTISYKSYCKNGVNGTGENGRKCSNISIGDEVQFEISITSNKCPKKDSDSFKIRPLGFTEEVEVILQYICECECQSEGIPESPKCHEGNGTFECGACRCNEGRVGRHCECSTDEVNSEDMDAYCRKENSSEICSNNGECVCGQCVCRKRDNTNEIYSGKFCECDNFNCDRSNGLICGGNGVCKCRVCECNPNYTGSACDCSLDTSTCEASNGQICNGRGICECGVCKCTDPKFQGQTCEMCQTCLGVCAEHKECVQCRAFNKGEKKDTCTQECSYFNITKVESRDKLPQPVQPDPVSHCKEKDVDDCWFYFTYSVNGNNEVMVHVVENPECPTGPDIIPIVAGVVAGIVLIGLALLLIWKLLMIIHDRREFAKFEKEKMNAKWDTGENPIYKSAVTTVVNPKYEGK
Integrin beta-1 (Homo sapiens) + Integrin alpha-4 (Homo sapiens), sequence (P13612 whole entry, looked up): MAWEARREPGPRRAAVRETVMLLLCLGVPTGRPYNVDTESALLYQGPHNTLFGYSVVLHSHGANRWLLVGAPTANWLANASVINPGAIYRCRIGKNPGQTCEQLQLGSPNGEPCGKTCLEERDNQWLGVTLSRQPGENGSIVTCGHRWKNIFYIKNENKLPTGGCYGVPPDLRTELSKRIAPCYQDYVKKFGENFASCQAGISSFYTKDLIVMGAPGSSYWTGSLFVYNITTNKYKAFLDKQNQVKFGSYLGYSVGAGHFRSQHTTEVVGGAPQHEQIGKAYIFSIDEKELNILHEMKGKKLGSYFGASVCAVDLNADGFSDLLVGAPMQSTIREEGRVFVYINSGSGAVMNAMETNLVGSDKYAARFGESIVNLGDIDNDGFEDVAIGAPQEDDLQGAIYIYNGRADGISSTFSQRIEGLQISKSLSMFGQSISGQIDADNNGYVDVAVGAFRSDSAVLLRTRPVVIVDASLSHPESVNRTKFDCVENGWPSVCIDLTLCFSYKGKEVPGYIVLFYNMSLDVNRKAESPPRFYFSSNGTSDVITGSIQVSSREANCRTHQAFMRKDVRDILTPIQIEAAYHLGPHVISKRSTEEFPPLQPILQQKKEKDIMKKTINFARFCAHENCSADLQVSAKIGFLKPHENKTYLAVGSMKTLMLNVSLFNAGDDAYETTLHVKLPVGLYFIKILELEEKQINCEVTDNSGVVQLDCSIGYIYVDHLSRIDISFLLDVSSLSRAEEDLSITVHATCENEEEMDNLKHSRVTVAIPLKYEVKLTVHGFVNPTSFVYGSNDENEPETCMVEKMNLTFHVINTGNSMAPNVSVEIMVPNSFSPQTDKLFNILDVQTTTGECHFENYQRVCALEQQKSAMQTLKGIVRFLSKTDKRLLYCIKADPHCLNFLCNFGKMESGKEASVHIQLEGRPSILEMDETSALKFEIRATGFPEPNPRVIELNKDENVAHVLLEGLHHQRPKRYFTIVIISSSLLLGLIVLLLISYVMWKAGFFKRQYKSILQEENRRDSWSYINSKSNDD
ATP-binding cassette sub-family B member 6 (Homo sapiens), sequence (Q9NP58 whole entry, looked up): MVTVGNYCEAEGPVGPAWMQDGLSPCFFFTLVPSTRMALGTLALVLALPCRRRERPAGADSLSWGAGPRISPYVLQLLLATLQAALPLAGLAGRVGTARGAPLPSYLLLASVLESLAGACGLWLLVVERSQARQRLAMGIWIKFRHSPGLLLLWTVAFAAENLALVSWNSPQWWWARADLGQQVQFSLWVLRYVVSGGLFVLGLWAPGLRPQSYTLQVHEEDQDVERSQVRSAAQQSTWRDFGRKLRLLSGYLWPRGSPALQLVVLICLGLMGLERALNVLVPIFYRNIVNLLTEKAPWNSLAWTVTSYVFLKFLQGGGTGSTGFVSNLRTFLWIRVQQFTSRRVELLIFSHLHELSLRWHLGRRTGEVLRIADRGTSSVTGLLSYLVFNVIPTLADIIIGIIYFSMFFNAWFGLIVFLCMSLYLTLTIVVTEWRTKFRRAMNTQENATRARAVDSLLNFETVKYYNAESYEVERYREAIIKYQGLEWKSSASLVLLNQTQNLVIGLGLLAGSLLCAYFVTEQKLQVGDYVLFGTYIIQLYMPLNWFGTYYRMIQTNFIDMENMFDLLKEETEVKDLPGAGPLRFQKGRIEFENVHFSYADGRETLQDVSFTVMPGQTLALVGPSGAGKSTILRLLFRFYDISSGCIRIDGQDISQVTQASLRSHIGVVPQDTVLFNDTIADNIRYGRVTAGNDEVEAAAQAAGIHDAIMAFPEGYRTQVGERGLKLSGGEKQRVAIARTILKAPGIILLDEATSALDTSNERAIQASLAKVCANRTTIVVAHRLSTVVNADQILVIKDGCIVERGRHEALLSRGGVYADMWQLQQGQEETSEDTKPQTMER

Structure (SMILES)	double positive events [1] [%]	vesicle binding response [1]	inhibition [2]	superoxide response (% of plate) [3]	aptamer binding inhibition [4]	response [5]	inhibition [6]	response [7]	binding (% of control) [8]	efflux inhibition (fraction of control) [9]	inhibition [10]	differentiation response [11]
O=C(OCCN1CCCC1)C1(c2ccccc2)CCCC1	65.8	226% (inactive)	-4.52% (inactive)	86.5% (inactive)	1% (inactive)	1.23% (inactive)	-5.26% (inactive)	1.69% (inactive)	97% (inactive)	-0.06 (inactive)	-8% (inactive)	-7.2% (inactive)
C=CCNC(=S)N1CCc2c([nH]c3ccccc23)C1C (configuration not stated)	60.6	194% (inactive)	15.1% (inactive)	99% (inactive)	-3% (inactive)	-13% (inactive)	-13.8% (inactive)	2.11% (inactive)	102% (inactive)	-0.09 (inactive)	15% (inactive)	-11.9% (inactive)
COc1ccc(/C=C2\CCn3c2nc2cc(C(=O)O)ccc2c3=O)cc1OC	60.5	178% (inactive)	5.61% (inactive)	108% (inactive)	1% (inactive)	7.98% (inactive)	-3.78% (inactive)	0.13% (inactive)	102% (inactive)	0 (inactive)	2% (inactive)	-8.96% (inactive)
Cn1c(=O)c2c(nc(SCCN3CCCCC3)n2C)n(C)c1=O	61.5	176% (inactive)	-0.27% (inactive)	85.5% (inactive)	-3% (inactive)	-25.4% (inactive)	-6.3% (inactive)	1.6% (inactive)	110% (inactive)	-0.13 (inactive)	-2% (inactive)	-11.9% (inactive)
CC(C)C1Cc2[nH]c(=O)c(C(=O)O)cc2CO1 (configuration not stated)	64.9	1810% (inactive)	25.5% (inactive)	95.9% (inactive)	4% (inactive)	-2.38% (inactive)	-1.16% (inactive)	-0.04% (inactive)	94.2% (inactive)	-0.1 (inactive)	10% (inactive)	3.18% (inactive)
CN1CCc2cccc3c2[C@@H]1Cc1ccc(O)c(O)c1-3	61	194% (inactive)	-38.6% (inactive)	93.1% (inactive)	11% (inactive)	26.8% (inactive)	6.55% (inactive)	-9.4% (inactive)	100% (inactive)	-0.09 (inactive)	-20% (inactive)	5.85% (inactive)
Cc1csc(CCc2nc(C)cs2)n1	55.3	130% (inactive)	2.93% (inactive)	108% (inactive)	1% (inactive)	-2.9% (inactive)	-2.65% (inactive)	0.13% (inactive)	102% (inactive)	0.01 (inactive)	17% (inactive)	-4.57% (inactive)
CC1(C)C2CCC1(C(=O)O)c1nc3ccccc3nc12 (configuration not stated)	61.8	372% (inactive)	-1.12% (inactive)	72.9% (inactive)	2% (inactive)	-10.7% (inactive)	6.26% (inactive)	0.59% (inactive)	100% (inactive)	0.04 (inactive)	20% (inactive)	-6.96% (inactive)
CCCCC[C@H](O)/C=C/[C@@H]1[C@@H](C/C=C\CCCC(=O)O)[C@@H](O)C[C@H]1O	60.4	106% (inactive)	-49.3% (inactive)	96.5% (inactive)	1% (inactive)	-3.9% (inactive)	-12.4% (inactive)	-1.19% (inactive)	98.8% (inactive)	0.045 (inactive)	1% (inactive)	-11.9% (inactive)
COc1ccc(NC(=S)NCCc2c[nH]c3ccccc23)cc1	69.3	445% (inactive)	-1.97% (inactive)	111% (inactive)	1% (inactive)	-13.3% (inactive)	-10.2% (inactive)	-1.54% (inactive)	108% (inactive)	0 (inactive)	8% (inactive)	-6.96% (inactive)
CC(=O)N(CCC1(C(C)C)CCOC(C)(C)C1)Cc1ccco1 (configuration not stated)	64.3	276% (inactive)	-16.8% (inactive)	94.3% (inactive)	-4% (inactive)	3.66% (inactive)	0.1% (inactive)	-0.44% (inactive)	105% (inactive)	-0.09 (inactive)	11% (inactive)	12.3% (inactive)
CCCC(=O)O[C@]1(C(=O)CO)CC[C@H]2[C@@H]3CCC4=CC(=O)CC[C@]4(C)[C@H]3[C@@H](O)C[C@@]21C	56.4	901% (inactive)	-8.75% (inactive)	105% (inactive)	-3% (inactive)	-0.28% (inactive)	14.7% (inactive)	-3.44% (inactive)	99.7% (inactive)	-0.2 (inactive)	1% (inactive)	-3.67% (inactive)
Cc1ccc2c(CN3CCN(Cc4ccc5c(c4)OCO5)CC3)cc(=O)oc2c1C	58.4	88.4% (inactive)	-7.79% (inactive)	87.4% (inactive)	-2% (inactive)	-2.16% (inactive)	4.85% (inactive)	-2.29% (inactive)	106% (inactive)	-0.28 (inactive)	-11% (inactive)	-6.03% (inactive)
O=c1cc(Cn2ccnc2)c2cc3c(cc2o1)CCC3	57.6	143% (inactive)	-11.3% (inactive)	99.2% (inactive)	-2% (inactive)	-7.31% (inactive)	8.12% (inactive)	-1.72% (inactive)	105% (inactive)	0.08 (inactive)	2% (inactive)	48.8% (inactive)
O=C(/C=C/c1ccco1)NCc1ccc2c(c1)OCO2	63	260% (inactive)	-3.16% (inactive)	101% (inactive)	0% (inactive)	-2.38% (inactive)	-3% (inactive)	1.08% (inactive)	94.7% (inactive)	0.19 (inactive)	8% (inactive)	-10.4% (inactive)
COc1ccc(C(=O)[C@H]2[C@H]3C(=O)N(c4ccccc4)C(=O)[C@H]3C3C=CC=NN32)cc1 (some centres not stated)	62.9	227% (inactive)	-7.79% (inactive)	96.9% (inactive)	3% (inactive)	0.22% (inactive)	28.5% (inactive)	-6.05% (inactive)	99.8% (inactive)	0.01 (inactive)	-9% (inactive)	-8.96% (inactive)
NS(=O)(=O)c1cc2c(cc1C(F)(F)F)NCNS2(=O)=O	80.6	205% (inactive)	10.8% (inactive)	92.9% (inactive)	5% (inactive)	-9.47% (inactive)	1.9% (inactive)	1.35% (inactive)	101% (inactive)	-0.04 (inactive)	11% (inactive)	-3.02% (inactive)
COc1ccc(CCCC(=O)O)c(C)c1	63.8	282% (inactive)	-9.06% (inactive)	92.3% (inactive)	-1% (inactive)	1.17% (inactive)	5.62% (inactive)	-1.31% (inactive)	111% (inactive)	-0.2 (inactive)	17% (inactive)	0% (inactive)
O=C1N[C@@H](Cc2cnc[nH]2)C(=O)N2CCC[C@@H]12	59.8	103% (inactive)	12.3% (inactive)	125% (inactive)	2% (inactive)	6.03% (inactive)	-3.62% (inactive)	6.06% (inactive)	100% (inactive)	-0.07 (inactive)	-2% (inactive)	-7.5% (inactive)
O=C(/C=C/c1ccccc1)/C=C/c1ccccc1	69.3	434% (inactive)	21.4% (inactive)	105% (inactive)	2% (inactive)	48.5% (active)	-3.48% (inactive)	0.62% (inactive)	96.6% (inactive)	-0.17 (inactive)	2% (inactive)	-16.8% (inactive)
COc1ccc(C(=O)Nc2nc3ccccc3c(=O)[nH]2)cc1	65.5	352% (inactive)	3.67% (inactive)	84.4% (inactive)	0% (inactive)	37.4% (inactive)	4.94% (inactive)	-8.54% (inactive)	99.1% (inactive)	-0.03 (inactive)	4% (inactive)	0% (inactive)
O=c1cc(-c2ccc3c(c2)OCCO3)oc2ccc(Cl)cc12	59	102% (inactive)	2.93% (inactive)	98.9% (inactive)	-1% (inactive)	-2.34% (inactive)	-6.8% (inactive)	51.3% (active)	74.9% (active)	0.08 (inactive)	27% (inactive)	-6.03% (inactive)
COc1ccc(-c2cc(=O)oc3c(C)c(O)c(CN(C)C)cc23)cc1	66	183% (inactive)	9.63% (inactive)	96.8% (inactive)	1% (inactive)	-14.6% (inactive)	2.69% (inactive)	5.58% (inactive)	98.3% (inactive)	0.42 (inactive)	0% (inactive)	2.74% (inactive)
COc1ccc(O)c(N)c1	70.2	381% (inactive)	-22.3% (inactive)	104% (inactive)	5% (inactive)	76.4% (active)	20.1% (inactive)	3.74% (inactive)	99.1% (inactive)	-0.1 (inactive)	7% (inactive)	-0.8% (inactive)
CC(COc1ccccc1)N(CCCl)Cc1ccccc1 (configuration not stated)	70.8	566% (inactive)	6.46% (inactive)	97.4% (inactive)	2% (inactive)	-7.17% (inactive)	1.11% (inactive)	2.49% (inactive)	100% (inactive)	-0.35 (inactive)	10% (inactive)	0% (inactive)
COc1ccccc1C(=O)N=C1NC(=O)CC2C(=O)NCCN12 (configuration not stated)	63.2	245% (inactive)	6.4% (inactive)	100% (inactive)	0% (inactive)	-0.52% (inactive)	0.24% (inactive)	-0.05% (inactive)	103% (inactive)	0.08 (inactive)	9% (inactive)	-8.8% (inactive)

Reference: PubChem BioAssay
